A549 tox: counter-screen for Nrf2 inhibitors: cytotoxicity in A549 cells. A549 ARE-Fluc cells, CellTiter-Fluor viability, 18-24 h. Potency, µM (top dose mostly 46 µM), usual class: inhibitors. 390,000 tested, 0.16% active. AID 504648
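Cytotoxicity counterscreen: CellTiter-Fluor fluorescence was measured in A549 ARE_Fluc cells after 18-24 h of compound exposure in a concentration series. The subsequent BugLite luminescent read reports ARE-luciferase activity.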
p53 reactivation: restores transcriptional activity of mutant p53; Potency, µM (doses to about 92.2 µM), actives largely listed as activators; H1299 p53-A138V BP100-luciferase reporter, luminescence, 24 h; 320,000 tested, 0.063% active; note: nearly all actives have a fitted effect of over 45% in size
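p53-null H1299 cells stably carrying temperature-sensitive p53-A138V and a BP100-luciferase reporter were pinned with compounds (4-point, 1:5 series) and held 24 hrs at 37 deg C. Luminescence was read 10 min after detection reagent.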
Nrf2 inh: blocks Nrf2 signaling | A549 ARE-Fluc reporter, luciferase luminescence, 18-24 h | Potency, µM (highest dose often 46 µM), usual class: inhibitors | 360,000 tested, 2.1% active | AID 504444; note: nearly all actives have a fitted effect of over 60% in size
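Reporter: ARE-Fluc in A549. Exposure: 18-24 h, 37 °C, 5% CO2, 5% FBS OPTI-MEM. Readouts: fluorescent cytotoxicity (CellTiter-Fluor), then luminescent Nrf2 signal after BugLite.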
Nrf2 activator: Nrf2 pathway activation; AREc32 ARE-luciferase reporter (MCF7-derived line), luminescence, 24 h; AID 624171; Potency, µM (titrated, usually from 46.1 µM), usual class: activators; 410,000 tested, 0.31% active; note: nearly all actives have a fitted effect of over 65% in size
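For detection, Steady-Glo was added and plates sat 30 min at RT; before that, AREc32_Fluc cells grown overnight in OPTI-MEM/5% FBS had been treated with 23 nL compound for 24 hr at 37 deg C.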
IL2 activator: IL-2 activation; IL-2 activation reporter assay, cell-based qHTS; stimulated with anti-CD3/CD4/CD28 beads; in transgenic mouse T cells; activation, % (series mostly up to about 46 µM); 360,000 tested, 0.065% active; AID 652025; in the data active = activation above about 50%; inconclusive = mostly about 30% to 49%
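Readout is EGFP and DsRed signal by fluorescent plate cytometry after 18 h at 37 degrees C. Transgenic mouse T cells (750/well) received compound for 60 min before bead stimulation (anti-CD3, anti-CD4, anti-CD28); memory T cells served as non-tolerant control.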
BRCA1 expr act: BRCA1 expression activation; MCF7-BRCA1-FFLuc reporter, luminescence, 48 h; response scale: scaled: vehicle 0%, 10 µM genistein 100%; 380,000 tested, 1.1% active; Potency, µM (titrated, usually from 46.1 µM), most hits filed as activators; AID 624202; note: nearly all actives have a fitted effect of over 80% in size
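Activators of BRCA1 expression were detected as increased firefly luciferase luminescence in engineered MCF7 cells after 48 h compound incubation. Signals were scaled to genistein 10 microM as full activation.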
Numbers stand for hits; – = inactive; ? = inconclusive; · = not tested or not shown; [ ] = another dose, or the depositor's remark. In the library only some 3.2% were active in any assay of this set; here they are far more common. Unless noted, calls come from the whole dose curve; as a rule, active = well fitted curve in the direction sought with a large enough effect; inconclusive = small, poorly fitted or top-dose-only effect, or another doubt; inactive = no such curve, though single readings can be large; an effect the other way counts as inactive or inconclusive.

SMILES | A549 tox | p53 reactivation | Nrf2 inh | Nrf2 activator | IL2 activator | BRCA1 expr act
CN(C)c1ccc(C(CNC(=O)COc2ccccc2)N2CCOCC2)cc1 (centres undefined) | – | · | · | – | · | ·
O=C(/C=C/c1ccccc1)NC(=S)NNC(=O)c1cnccn1 | – | – | 7.3µM | – | – | –
O=C(N/N=C/c1ccc(OC(=O)c2ccccc2Cl)cc1)c1ccccn1 | – | ? | ? | – | – | ?
COc1ccc(Cl)cc1CN1C(=O)NC2(CCCCCC2)C1=O | – | – | ? | – | – | –
CCc1sc(C(=O)Nc2ccc3nc(C)sc3c2)cc1C | – | – | ? | – | – | 3.16µM
CC1(C)CC(N2CCCC2)=CC(=[N+]2CCCCCC2)C1 | – | – | – | – | – | –
COc1ccc(OC)c(/C=C/C(=O)Nc2cccc(S(=O)(=O)NC3=NCCCCC3)c2)c1 | – | – | ? | – | – | –
O=C(c1ccc(S(=O)(=O)NCC2CCCO2)cc1)N1CCc2ccccc21 (centres undefined) | – | – | 26µM | – | – | –
Cc1cccc(COCC(CC(C)C)N2CCN(C(=O)c3ccc(C(C)(C)C)cc3)CCC2=O)c1 (centres undefined) | ? | – | 23.1µM | – | – | –
COc1ccc(-c2nnc(COc3ccc4ccccc4c3)o2)cc1OC | · | – | 23µM | – | – | –
O=S(=O)(c1ccc2c(c1)CCCC2)N1CCN(c2nc(-c3cccs3)nc3ccccc23)CC1 | – | · | – | · | · | –
Cc1cc(Br)c(OCc2ccc(C(=O)N/N=C/c3ccc[nH]3)cc2)c(Br)c1 | 1.3µM | – | 0.52µM | – | – | –
Cc1ccc(Cl)cc1N1CCN(c2ncnc3onc(C)c23)CC1 | – | · | 21µM | – | · | –
CC1CCc2onc(C(=O)N3CCN(c4ccc(Cl)cc4)CC3)c2C1 (centres undefined) | – | · | 20.6µM | – | · | ·
O=C(NC(=S)Nc1cc(C(F)(F)F)ccc1N1CCOCC1)c1ccco1 | – | – | – | – | – | –
COc1ccc(-n2c(-c3ccc(Br)cc3)c[n+]3c2CCc2ccccc2-3)cc1 | – | – | 8.2µM | – | – | –
O=C(CN1C(=O)COc2ccc(S(=O)(=O)N3CCOCC3)cc21)NCc1ccc(Cl)cc1 | – | · | ? | – | · | ·
Cc1cccc(NC(=O)CSc2nc3c([nH]c4ccccc43)c(=O)n2C)c1 | – | – | ? | – | – | –
O=C(Nc1cccc(-c2nc3ccccc3o2)c1)c1ccc(N2C(=O)C3C4C=CC(C4)C3C2=O)cc1 (centres undefined) | ? | – | 9.2µM | – | – | –
COc1ccc(NC(=O)CSc2nc(-c3ccccc3)[nH]c2-c2ccccc2)cc1OC | – | · | 16.4µM | – | · | ·
CCCCOc1ccc(C(=O)NCCS(=O)(=O)N2CCN(c3ccccc3OC)CC2)cc1 | – | · | · | – | · | ·
N#C/C(=C/c1ccc(N2CCCCCC2)o1)c1ccc(F)cc1 | – | · | ? | – | – | –
COC(=O)c1ccc2nc(-c3ccc(C)cc3)c(Cc3ccc(C)cc3)n2c1 | · | · | · | – | – | –
O=C(Oc1ccc(N2C(=O)CCC2=O)cc1)c1ccccc1Cl | – | – | ? | – | – | –
COc1cccc(NC(=O)c2ccc(CNS(=O)(=O)c3ccc4c(c3)C(C)(C)C(=O)N4C)cc2)c1 | – | · | 16.4µM | – | · | ·
SMILES | A549 tox | p53 reactivation | Nrf2 inh | Nrf2 activator | IL2 activator | BRCA1 expr act
CC(Oc1ccc(Br)cc1)C(=O)Nc1nc(-c2ccccn2)cs1 (centres undefined) | ? | ? | 16µM | ? | – | –
Cc1ccc(C)c(NC(=O)c2ccccn2)c1 | – | – | ? | – | – | –
Cc1ccc(-c2nc3scc(CCNS(=O)(=O)c4ccc(C)c(C)c4)n3n2)cc1 | – | · | · | – | · | ·
c1ccc(CSc2n[nH]c(-c3ccco3)n2)cc1 | – | ? | – | – | – | 11µM
O=C(COC(=O)/C=C/c1ccccc1)Nc1cccnc1Cl | – | – | – | – | – | –
Nc1nc(-c2ccc(-c3ccccc3)cc2)cs1 | – | – | ? | – | – | ?
COc1ccccc1CN(C)CC(=O)Nc1ccccc1-c1ccccc1 | ? | – | 23.1µM | – | – | –
COc1ccc(NC(=O)C2CCN(S(=O)(=O)c3ccc4c(c3)CCCC(=O)N4)CC2)cc1OC | – | · | ? | – | · | –
CCc1ccc(NC(=O)c2cnc3sc(N4CCCC4)nn3c2=O)cc1 | – | · | – | – | · | ·
COCCNC(=O)CSc1nc(-c2cc(OC)c(OC)c(OC)c2)[nH]c1-c1ccc(Cl)cc1 | – | · | – | – | · | ·
O=C(NN1C(=O)/C(=C/c2ccc(O)c([N+](=O)[O-])c2)SC1=S)c1ccccc1Cl | 3.7µM | – | ? | – | – | –
Cc1ccc(NC2=Nc3ccccc3N3C2=Nc2c(c(C)nn2-c2ccccc2)C3c2ccc(O)c(O)c2)cc1 (centres undefined) | ? | – | 18µM | – | – | –
COc1cccc(N2CC(NC(=O)C3CCCCC3)CC2=O)c1 (centres undefined) | – | · | · | – | · | ·
COc1cccc(-c2nnc3sc(-c4ccco4)nn23)c1 | – | – | – | – | – | 8.9µM
CC(=O)C1=C(C)NC(SCC(=O)c2cc(Cl)ccc2Cl)=C(C#N)C1c1ccco1 (centres undefined) | ? | – | 7.31µM | – | – | –
c1ccc(Nc2nc(NCC3CCCO3)c3ccccc3n2)cc1 (centres undefined) | – | – | 18.4µM | – | – | –
O=C(NCC1CCCO1)NC1(C(F)(F)F)Oc2ccccc2O1 (centres undefined) | ? | – | ? | 16µM | – | –
O=C(Nc1ccc(F)cc1)c1ccc(S(=O)(=O)NCC2CCCO2)cc1 (centres undefined) | 23µM | – | 23µM | – | – | –
CCC(=O)Nc1ccc(NC(=O)c2cc3ccccc3o2)cc1 | – | – | – | – | – | –
O=C(c1ccccc1)N1CCN2C(=O)c3ccccc3C12c1ccc(Cl)cc1 (centres undefined) | – | – | 13µM | – | – | –
O=C(COc1ccc(F)cc1)Nc1nc(-c2ccccn2)cs1 | – | – | – | – | – | –
Cc1csc2nc(COC(=O)CNC(=O)c3ccc(F)cc3)cc(=O)n12 | – | · | – | – | · | ·
CC1c2cc3c(cc2CCN1CC(=O)Nc1ccccc1)OCCCO3 (centres undefined) | – | – | 18.4µM | – | – | –
Cc1ccc(C(=O)NCC(c2cccnc2)N2CCc3ccccc32)cc1C (centres undefined) | – | · | – | – | · | ·
COc1ccc(NS(=O)(=O)c2ccc(N/N=C(\C)c3ccncc3)c([N+](=O)[O-])c2)cc1 | ? | – | 20.6µM | – | – | –
SMILES | A549 tox | p53 reactivation | Nrf2 inh | Nrf2 activator | IL2 activator | BRCA1 expr act
Cn1c(=O)c2c(nc(Cl)n2CCOc2ccccc2)n(C)c1=O | – | – | 26µM | – | – | –
O=C(OCc1cc(=O)n2nc(-c3cccs3)sc2n1)c1ccccc1Cl | – | · | – | – | · | –
CCOC(=O)c1sc2nc(CC(=O)OC)nc(NCc3ccc(F)cc3)c2c1C | ? | – | 10µM | – | – | –
O=[N+]([O-])c1cc(Cl)c2cccnc2c1O | ? | – | ? | – | – | –
FC(F)(F)c1nc(-c2cccs2)ncc1-c1nnnn1-c1ccc(Cl)cc1 | ? | – | 23µM | – | – | –
CN=c1nc(-c2ccccc2)n(-c2ccccc2)s1 | – | – | ? | – | – | –
CCN(CC)S(=O)(=O)c1ccc(C(=O)NCCSc2c(-c3ccc(F)cc3)[nH]c3ccccc23)cc1 | – | · | ? | – | · | ·

Bioassay records from PubChem.
